Source: PubChem BioAssay (National Center for Advancing Translational Sciences (NCATS))
NPC1 prom act: NPC1 promoter activation; Huh7 NPC1 promoter luciferase reporter, 24 h; Potency, µM (highest dose often 9.22 µM), for inactives: top-dose activation, usual class: activators; actives 2.4% (n = 320,000); also: % of control where 0% means no effect; nearly all actives have a fitted effect of over 60% in size
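Compounds in DMSO were transferred onto Huh7 NPC1-luciferase reporter cells pre-incubated 2 h; after 24 h at 37 °C, Amplite reagent was dispensed and luminescence recorded 10 min later.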
SMN2 splice up: enhancers of SMN2 splice variant expression | HEK293 SMN2-luciferase splicing reporter, luminescence, 30-36 h | Potency, µM (top dose mostly 46.1 µM), for inactives: at the top dose activity change, positive = activation, actives largely listed as activators | actives 2.8% (n = 210,000) | AID 1458; also: % of control where 0% means no effect; nearly all actives have a fitted effect of over 55% in size
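qHTS luciferase splicing reporter: luminescence rises when SMN2 exon 7 is included in transfected HEK293 cells. Compound exposure lasted 30-36 h at 37C, with 4.5 mM final sodium butyrate as control, followed by a ONE-Glo read.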
uPA generation: cell surface uPA generation inhibition; cell surface uPA generation assay, qHTS; actives 0.31% (n = 330,000); Potency, µM (series often up to 38.3 µM), inactives show at the highest dose activity change, negative = inhibition, usual class: inhibitors; active = well fitted inhibition curve with a large enough effect; inconclusive = small, poorly fitted or top-dose-only effect; inactive = no such curve, though single readings can be large or run the other way; tested in mouse RAW 264.7 cells; also: % is scaled to controls: 0 for no effect and ±100 for the full control effect; nearly all actives have a fitted effect of over 55% in size
ELG1 genotoxic: inducers of genotoxicity in HEK293T ELG1-luciferase cells. actives 1.3% (n = 330,000). Potency, µM (highest dose often 46 µM), for the others: at the highest dose activity change, positive = activation, hits mostly activators. HEK293T ELG1-luciferase reporter, luminescence, 16 h; also: % of control where 0% means no effect; nearly all actives have a fitted effect of over 60% in size
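Reporter readout depends on ELG1 protein level, which increases with genetic stress. After 16 hr compound exposure at 37 °C, luciferase activity was quantified using ONE-Glo.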
FLuc modulator: firefly luciferase modulation, counter-screen for miR-21 project; P08659; purified FLuc, Km substrates, luminescence inhibition; Potency, µM (titrated, usually from 57.5 µM), inactives show at the top dose activity change, negative = inhibition, hits mostly inhibitors; actives 6.9% (n = 360,000);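 also: plate controls were vehicle for no effect and reference inhibitor for full effect; nearly all actives have a fitted effect of over 55% in size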
Target sequence (P08659 whole entry, looked up): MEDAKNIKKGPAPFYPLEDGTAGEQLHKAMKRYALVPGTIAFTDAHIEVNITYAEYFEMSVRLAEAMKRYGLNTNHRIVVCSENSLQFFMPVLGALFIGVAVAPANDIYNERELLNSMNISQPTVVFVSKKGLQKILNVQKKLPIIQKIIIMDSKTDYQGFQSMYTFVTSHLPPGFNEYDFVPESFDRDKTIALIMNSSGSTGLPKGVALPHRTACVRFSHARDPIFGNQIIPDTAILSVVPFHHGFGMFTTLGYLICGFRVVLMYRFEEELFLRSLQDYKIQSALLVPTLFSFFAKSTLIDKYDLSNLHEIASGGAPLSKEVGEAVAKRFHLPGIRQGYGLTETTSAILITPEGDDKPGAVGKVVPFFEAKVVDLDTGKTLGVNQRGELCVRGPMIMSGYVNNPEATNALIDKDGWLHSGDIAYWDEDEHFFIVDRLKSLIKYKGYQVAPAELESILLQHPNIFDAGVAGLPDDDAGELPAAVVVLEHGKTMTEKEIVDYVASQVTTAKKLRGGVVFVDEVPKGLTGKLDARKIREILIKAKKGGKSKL
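Purified P. pyralis luciferase, 10 nM final, with Km-level 10 uM D-luciferin and 10 uM ATP in 50 mM Tris acetate pH 7.5, 10 mM Mg acetate, 0.01% Tween-20, 0.05% BSA; 6-point qHTS titration about 60 µM downward; luminescence read.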
Rab9 prom act: Rab9 promoter activation; actives 2.8% (n = 320,000); AID 485297; Potency, µM (series often up to 9.22 µM), for inactives: at the highest dose activation, negative = inhibition, actives largely listed as activators; Huh7 Rab9 promoter-luciferase reporter, luminescence, 24 h; also: % of control where 0% means no effect; nearly all actives have a fitted effect of over 60% in size
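Rab9 promoter-driven luciferase in stably transfected Huh7 cells; 1500 cells/well rested 2 h, exposed to compound in DMSO for 24 h at 37 °C, 5% CO2. Luminescence read 10 min after adding luciferase reagent at ambient temperature.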
* hit, by the source's call; ? = inconclusive; . = not tested or not shown. Most compounds without a hit are left out; they make up all but 7.3% or so of the library. Unless noted, calls follow the shape of the dose curve; as a rule, active = well fitted curve in the direction sought with a large enough effect; inconclusive = small, poorly fitted or top-dose-only effect, or another doubt; inactive = no such curve, though single readings can be large; an effect the other way counts as inactive or inconclusive. Potency is read from the fitted curve at half-maximal effect.

SMILES	NPC1 prom act	SMN2 splice up	uPA generation	ELG1 genotoxic	FLuc modulator	Rab9 prom act
CCCC(=O)Nc1cccc(-c2nc3cc(C)c(C)cc3o2)c1C	.	?	.	.	0.27µM*	.
O=C(N/N=C/c1ccco1)c1ccc(Br)o1	-3%	3%	3%	3%	-11%	-2%
CC#CCCCC(=O)Nc1ccc(C(=O)O)cc1	0%	-7%	.	1%	-1%	1%
O=C(O)CCC(=O)c1ccc2c(c1)OCCCO2	-7%	15%	1%	5%	-3%	3%
O=C(CSCc1ccccc1Cl)N1CCN(c2ccc(F)cc2)CC1	.	.	.	.	-1%	.
CC(C)(C)NC(=O)/C=C/c1cccs1	10%	-1%	?	-4%	-3%	2%
N#Cc1cccc(-c2csc(N3CCC(C(N)=O)CC3)n2)c1	.	.	.	.	-17%	.
CCOc1ccc(N2C(=O)/C(=C/c3cc(OC)c(OC)c(OC)c3)N(CC(=O)OC)C2=S)cc1	-3%	-40%	-2%	-3%	4%	2%
COc1cc(OC)c(OC)cc1/C=C/c1cc(C(=O)O)c2ccccc2n1	-1%	-8%	-22%	3%	11µM*	-8%
Cn1cccc1/C=N/n1c(-c2ccc(C(C)(C)C)cc2)n[nH]c1=S	-1%	-18%	13%	-1%	21µM*	-5%
Cc1cc(-c2ccc(C(C)C)c(S(=O)(=O)N3CCN(c4ccccn4)CC3)c2)on1	-25%	.	0.89µM*	-26%	0%	-6%
COc1ccccc1N1CCN(C(=O)Cn2ncc3c(=O)oc4ccccc4c32)CC1	.	5%	.	.	-2%	.
CC1CCc2sc(C(=O)N3CCC(C(N)=O)CC3)cc2C1 (configuration not stated)	0.4µM*	.	?	?	17µM*	0.5µM*
COc1cc(N/N=C(\C)c2ccc(N)cc2)nc(-c2ccccc2)n1	7%	9%	-2%	-5%	15µM*	28%
CCOC(=O)c1c(C)[nH]c(C(=O)COC(=O)c2[nH]c(C)c(C(C)=O)c2C)c1C	-7%	-5%	.	7%	-2%	-16%
Cc1ccc(-c2csc(NC(=O)/C=C/c3ccco3)c2C(=O)O)cc1	3.2µM*	11µM*	-11%	?	6µM*	1.8µM*
Cc1cc(Nc2cccc(C)c2C)n2cnnc2n1	.	-11%	.	.	4%	.
CC(C)(C)c1ccc(C(=O)NCCC(=O)N2CCC3(CC2)NCCc2[nH]cnc23)cc1	-5%	.	4%	-3%	-9%	-1%
O=C(CSc1nc2ccccc2[nH]1)c1ccccc1F	1.4µM*	.	-2%	?	8.5µM*	1.6µM*
CC(C)c1ccccc1Oc1c(C(F)(F)F)oc2c(CN3CCN(C)CC3)c(O)ccc2c1=O	.	2%	.	.	-7%	.
Cc1c(O)ccc(/C=N/Nc2nc(-c3cccnc3)nc3ccccc23)c1O	18%	.	?	12%	3.4µM*	25%
O=C(OCc1nc(-c2ccccc2Cl)no1)c1ccco1	1%	.	7%	1%	12µM*	0%
Clc1ccc(-c2cn3ncsc3n2)cc1	.	-1%	.	.	12µM*	.
Cc1cc(O)c(/C=N/OCc2ccc(Cl)cc2Cl)c(=O)o1	-1%	-11%	-5%	-6%	?	-2%
Cc1cc(C)cc(-n2c(SCC(=O)N3CCC(C)CC3)nc3c([nH]c4ccccc43)c2=O)c1	.	.	.	.	-2%	.
SMILES	NPC1 prom act	SMN2 splice up	uPA generation	ELG1 genotoxic	FLuc modulator	Rab9 prom act
Cc1ccccc1OCC(=O)O/N=C(\N)Cc1cccs1	13%	-24%	-5%	-2%	12µM*	1%
CN(C(=O)c1oc(=O)c2ccccc2c1-c1ccccc1)c1cccc(Cl)c1	.	-12%	.	.	-6%	.
O=C(N/N=C/c1ccccc1OC(=O)c1ccc2c(c1)OCO2)c1cccc(F)c1	0%	-98%	-1%	?	2%	0%
O=C(CCc1nc2ccccc2[nH]1)Nc1ccc2c(c1)OCCO2	1%	-10%	8%	-2%	-16%	-1%
COc1ccc(Cl)cc1Nc1nc(-c2cccnc2)cs1	1%	.	3%	0%	?	-3%
Cc1c(CC(=O)NCCCC(=O)O)c(=O)oc2cc3oc4c(c3cc12)CCCC4	0%	.	3%	2%	21µM*	-3%
CC1=C(c2ccc(Cl)cc2)S(=O)(=O)NC1=NCc1ccc(C)cc1	.	.	.	.	0%	.
O=C(CCSc1ccccc1)NCCSCc1ccco1	3%	.	5%	-1%	19µM*	0%
C=CCc1cccc2cc(-c3nc4ccc(C)cc4[nH]3)c(=O)oc12	.	.	.	.	-17%	.
Cc1nn(-c2ccccc2)c(/N=C/c2ccc(O)cc2)c1-c1ccccc1	?	18µM*	?	14%	-5%	?
Cn1c(-n2cccc2)c(-c2c(-c3ccc(F)cc3)[nH]c3c2c(=O)[nH]c(=O)n3C)c(=O)[nH]c1=O	.	.	.	.	-7%	.
COc1cc(Cl)c(NS(=O)(=O)c2ccc3[nH]c(=O)ccc3c2)c(OC)c1	.	.	.	.	-3%	.
O=C(CC(SCc1ccco1)c1ccc(O)cc1)c1cccs1 (configuration not stated)	7%	-4%	-8%	?	?	17%
Nc1c(NCc2ccccc2F)c(=O)[nH]c(=O)n1Cc1ccccc1	2%	-16%	7%	2%	21µM*	-6%
COc1ccc(C(=O)Nc2cccc3cccnc23)cc1OC	15%	-14%	.	1%	21µM*	-6%
Cn1/c(=N/N=C/c2ccc(N3CCOCC3)cc2)sc2ccccc21	?	26%	-1%	13%	3µM*	30%
CN(C)c1ccc(Nc2nc(N)c3ccccc3n2)cc1	?	.	-12%	?	0.19µM*	0.1µM*
N/C(=N\OC(=O)C1CCCCC1)c1ccccn1	25%	12%	.	?	2.4µM*	19%
CCc1ccc(NC(=O)COc2coc(CN3CCN(c4ccccc4)CC3)cc2=O)cc1	-6%	.	8%	2%	5%	-10%
CCc1ccc(/C=C2/SC(=S)N(CCC(=O)Nc3ccc(C(=O)O)cc3)C2=O)cc1	19%	.	.	-4%	0.85µM*	-6%
CC(=O)N1CCC2(CCN(Cc3cc(C(F)(F)F)cc(C(F)(F)F)c3)CC2)CC1	.	-13%	.	.	.	.
CC(/C=N/NC(=O)c1ccccc1F)=C\c1ccccc1	1.1µM*	.	?	?	3.4µM*	1.1µM*
Cc1ccc(-n2nc3ccc(N)cc3n2)cc1	?	3.2µM*	-3%	1.4µM*	0.54µM*	0.5µM*
CCOc1ccc2nc(NC(=O)Cn3c(C)csc3=O)sc2c1	14%	.	-2%	12%	4.8µM*	7%
CC(=O)NCCC(=O)Nc1nc(-c2c[nH]c3ccccc23)cs1	-1%	.	-1%	4%	?	13%
